From PubChem
HEK cytotox: Cytotoxic Profiling in HEK 293 Cell Line of Diverse Libraries Using Quantitative High-Throughput Screening; HEK 293 viability, ATP luminescence (CellTiter-Glo), 48-72 h; Potency, µM (series often up to 115 µM), inactives show at the highest dose activity change, negative = cytotoxicity, most hits filed as inhibitors; 6.6% of 94,000 active; note: % is set by controls: 0 for no effect and ±100 for the full control effect; nearly all actives have a fitted effect of over 60% in size
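HEK 293 cells seeded at 250 cells/well were exposed to compound for 48 or 72 hr at 37 degree Celsius. Viability taken as ATP content by CellTiter-Glo luminescence.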
FLuc inh: Firefly luciferase inhibition profiling of diverse chemical library using quantitative high-throughput screening | AID 1347043, 2019 | 2.5% of 76,000 active | Potency, µM (top dose mostly 115 µM), actives largely listed as inhibitors | Luciferin 4-monooxygenase (Photinus pyralis), P08659 | purified P. pyralis luciferase, luminescence, biochemical; note: % is set by controls: 0 for no effect and ±100 for the full control effect; nearly all actives have a fitted effect of over 65% in size
Target sequence (P08659 whole entry, looked up): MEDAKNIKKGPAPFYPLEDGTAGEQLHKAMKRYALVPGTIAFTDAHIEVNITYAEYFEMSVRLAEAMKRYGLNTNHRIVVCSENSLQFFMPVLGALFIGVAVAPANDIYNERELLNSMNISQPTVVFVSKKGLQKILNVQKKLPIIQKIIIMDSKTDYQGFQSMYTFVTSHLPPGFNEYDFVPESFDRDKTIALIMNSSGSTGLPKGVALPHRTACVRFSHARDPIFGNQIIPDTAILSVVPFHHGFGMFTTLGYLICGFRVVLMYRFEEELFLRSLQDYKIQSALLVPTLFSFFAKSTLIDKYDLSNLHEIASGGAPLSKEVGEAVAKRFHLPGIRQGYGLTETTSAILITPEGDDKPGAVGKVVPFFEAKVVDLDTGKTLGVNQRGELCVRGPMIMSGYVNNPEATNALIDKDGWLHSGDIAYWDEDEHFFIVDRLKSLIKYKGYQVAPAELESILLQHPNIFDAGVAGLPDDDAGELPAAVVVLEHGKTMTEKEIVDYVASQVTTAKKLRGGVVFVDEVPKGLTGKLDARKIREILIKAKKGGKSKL
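Luminescence read by CCD imager after adding enzyme (10nM final) to wells holding compound, titrated in qHTS. Substrates 10uM each D-luciferin and ATP; buffer 50mM Tris acetate pH 7.5, 10mM Mg acetate, Tween-20, BSA.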
3T3 cytotox: Cytotoxic Profiling in NIH 3T3 Cell Line of Diverse Libraries Using Quantitative High-Throughput Screening. NIH 3T3 viability, CellTiter-Glo ATP luminescence, 48-72 h. Potency, µM (highest dose often 96.7 µM), for the others: at the top dose activity change, negative = cytotoxicity, hits mostly inhibitors. 4.3% of 94,000 active; note: % is set by controls: 0 for no effect and ±100 for the full control effect; nearly all actives have a fitted effect of over 55% in size
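Viability of NIH 3T3 cells after 48 or 72 hr compound treatment at 37 °C was assessed by CellTiter-Glo, with luminescence imaged following a 10 min room-temperature step.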
NPR1 antag: Natriuretic polypeptide receptor (hNpr1) antagonism - Primary qHTS; Atrial natriuretic peptide receptor 1 (Homo sapiens), P16066; HEK293 hNpr1 GloSensor cGMP, ANP-stimulated luminescence; Potency, µM (top dose mostly 46.3 µM), inactives show at the highest dose activity change, negative = inhibition, hits mostly inhibitors; 1.6% of 76,000 active; AID 1347048, 2019; calls by dose curve; note: % is set by controls: 0 for no effect and ±100 for the full control effect; nearly all actives have a fitted effect of over 60% in size
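HEK293 cells stably expressing human Npr1 and cGMP GloSensor pGS-40F, loaded 2 h with 2% GloSensor reagent, given compound 30 min at room temperature. Luminescence read before and 20 min after 0.1 nM hNppA.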
Npr1 antag conf: Natriuretic polypeptide receptor (hNpr1) antagonism - Confirmation | HEK293 hNpr1 cGMP GloSensor luminescence, ANP-stimulated | 76% of 1,400 active | AID 1347044, 2019 | Potency, µM (titrated, usually from 57.6 µM), for the others: at the highest dose activity change, negative = inhibition, actives largely listed as inhibitors | shares compounds with NPR1 antag; calls by dose curve; note: nearly all actives have a fitted effect of over 70% in size
NPR2 antag: Natriuretic polypeptide receptor (hNpr2) antagonism - Subtype selectivity assay; shares compounds with NPR1 antag; HEK293 hNpr2 GloSensor cGMP luminescence, CNP-stimulated; Potency, µM (titrated, usually from 57.6 µM), inactives show top-dose activity change, negative = inhibition, most hits filed as inhibitors; 67% of 1,400 active; calls by dose curve; note: nearly all actives have a fitted effect of over 70% in size
FLuc inh counter: Natriuretic polypeptide receptor (hNpr1) antagonism - Confirmation firefly luciferase (FLuc) inhibition counterscreen; shares compounds with NPR1 antag; purified FLuc enzyme, luminescence, Km substrate; Potency, µM (doses to about 57.6 µM), inactives show at the highest dose activity change, negative = inhibition, most hits filed as inhibitors; 0.7% of 1,400 active; note: 0% is about no effect
GloSensor cGMP: Natriuretic polypeptide receptor (hNpr1) antagonism - Counterscreen GloSensor control cell line; shares compounds with NPR1 antag; HEK293 GloSensor cGMP, SNP-stimulated, luminescence; Potency, µM (titrated, usually from 57.6 µM), inactives show top-dose activity change, negative = inhibition, actives largely listed as inhibitors; 69% of 1,400 active; AID 1347051, 2019; calls by dose curve; note: % is set by controls: 0 for no effect and ±100 for the full control effect; nearly all actives have a fitted effect of over 70% in size
The depositor's hits bear a star; [ ] = dose if it differs, or a comment. Sampled rows, rich in hits. Any-hit rate of the full collection: about 11%. Unless noted, calls come from the whole dose curve; as a rule, active = well fitted curve in the direction sought with a large enough effect; inconclusive = small, poorly fitted or top-dose-only effect, or another doubt; inactive = no such curve, though single readings can be large; an effect the other way counts as inactive or inconclusive. Potency is the fitted concentration of half-maximal effect.

Fc1ccc(-c2cnc3n2C[C@H](CNC2CCCC2)OC3)cc1 was read as HEK cytotox -9%[172 µM], FLuc inh inactive, 3T3 cytotox -21%[138 µM] and NPR1 antag -5%[70.6 µM].
`CN(Cc1ccc(F)cc1)C(=O)c1ccccc1` gave HEK cytotox inconclusive, FLuc inh inactive, 3T3 cytotox -19%[138 µM] and NPR1 antag -11%[70.6 µM].
For Fc1ccc(CN2CCOC[C@H]2c2ncc(-c3ccc(F)cc3)[nH]2)cc1 the results were HEK cytotox inconclusive, FLuc inh inactive, 3T3 cytotox inconclusive, NPR1 antag inconclusive, Npr1 antag conf inconclusive, NPR2 antag inconclusive, FLuc inh counter 0%[86.2 µM] and GloSensor cGMP inconclusive.
`CC(C)CCN1CCC(N2CCN(S(=O)(=O)c3ccc4c(c3)CCCC4)CC2)C1=O` (stereo unspecified) gave HEK cytotox inconclusive, FLuc inh inactive, 3T3 cytotox inconclusive, NPR1 antag inconclusive, Npr1 antag conf -30%, NPR2 antag -24%, FLuc inh counter 5% and GloSensor cGMP -8%.
For Cc1noc(-c2ccc(OC3CN(C(=O)NCc4ccc(F)cc4)C3)cc2)n1 the results were HEK cytotox inconclusive, FLuc inh inactive, 3T3 cytotox inconclusive, NPR1 antag 13µM*, Npr1 antag conf 27µM*, NPR2 antag inconclusive, FLuc inh counter -1% and GloSensor cGMP 24µM*.
For CN(C)c1ccc(-c2cc3c(ccn3C)c(C(=O)NCc3cccnc3)n2)cc1 the results were HEK cytotox inconclusive, FLuc inh inconclusive, 3T3 cytotox inconclusive and NPR1 antag -3%[70.6 µM].
Screening COc1ccc(C(=O)N2CCC(Cc3nc(-c4ccc(F)cc4)no3)CC2)c(OC)n1 returned HEK cytotox inconclusive, FLuc inh inactive, 3T3 cytotox inconclusive, NPR1 antag 2.8µM*, Npr1 antag conf 3.4µM*, NPR2 antag 4.8µM*, FLuc inh counter -2% and GloSensor cGMP 4.8µM*.
For O=C(Cc1cccc(F)c1)N1CCC2(CC1)NC(=O)N(Cc1ccccc1Cl)C2=O the results were HEK cytotox inconclusive, FLuc inh inactive, 3T3 cytotox inconclusive, NPR1 antag inconclusive, Npr1 antag conf inconclusive, NPR2 antag -26%, FLuc inh counter 3% and GloSensor cGMP -24%.
COc1ccc(NC(=O)Cn2c(N(C)Cc3ccccc3)nc(C)cc2=O)cc1Cl was read as HEK cytotox inconclusive, FLuc inh inactive, 3T3 cytotox inconclusive, NPR1 antag 11µM*, Npr1 antag conf 11µM*, NPR2 antag 11µM*, FLuc inh counter -2% and GloSensor cGMP 9.7µM*.
Screening COCCNC(=O)c1nc2c(o1)CCN(Cc1ccc(F)c(Cl)c1)CC2 returned HEK cytotox inconclusive, FLuc inh inactive, 3T3 cytotox inconclusive and NPR1 antag inconclusive.
Cc1noc2c(-c3ccc4c(ccn4C)c3)cc(-c3cccnc3)nc12 was read as HEK cytotox inconclusive, FLuc inh inactive, 3T3 cytotox inconclusive and NPR1 antag -1%[70.6 µM].
COCCNCc1ccc(-c2ccc(F)cc2)o1 was read as HEK cytotox -4%, FLuc inh inactive, 3T3 cytotox -1% and NPR1 antag 1%.
Screening Cc1cccc(NC(=O)N2CCCC(Cn3c(C)nc4cccnc43)C2)c1 (stereo unspecified) returned HEK cytotox -7%, FLuc inh inactive, 3T3 cytotox -17% and NPR1 antag -1%.
`Cn1cc(-c2ccccc2Oc2ccccc2)c2nc(CO)cn2c1=O` gave HEK cytotox -21%[172 µM], FLuc inh inactive, 3T3 cytotox inconclusive and NPR1 antag 0%[70.6 µM].
Screening O=c1cc(-c2ccccn2)oc2c(Nc3ccccc3)nccc12 returned HEK cytotox inconclusive, FLuc inh inactive, 3T3 cytotox inconclusive and NPR1 antag -17%[70.6 µM].
`CCN(CC)C(=O)N1CC(Oc2ccc(-c3noc(COC)n3)cc2)C1` gave HEK cytotox inconclusive, FLuc inh inactive, 3T3 cytotox inconclusive, NPR1 antag 10µM*, Npr1 antag conf 9.7µM*, NPR2 antag 8.6µM*, FLuc inh counter 3% and GloSensor cGMP 6.9µM*.
O=C(Nc1ccc([C@@H](O)[C@H]2COCC(=O)N2Cc2cccnc2)cc1)c1ccccc1 was read as HEK cytotox -3%[172 µM], FLuc inh inactive, 3T3 cytotox -6%[174 µM] and NPR1 antag 4%[70.6 µM].
`Cc1ccc(C(=O)N2CCC(Cc3nc(-c4ccccc4)no3)CC2)s1` gave HEK cytotox 32µM*, FLuc inh inactive, 3T3 cytotox inconclusive, NPR1 antag 6.3µM*, Npr1 antag conf 7.7µM*, NPR2 antag 9.7µM*, FLuc inh counter 1% and GloSensor cGMP 8.6µM*.
Screening COc1ccc(CN2C=C(C(=O)OCc3nc(-c4cccc(OC)c4)no3)C(C)=NS2(=O)=O)cc1 returned HEK cytotox -20%, FLuc inh inactive, 3T3 cytotox inconclusive, NPR1 antag inconclusive, Npr1 antag conf inconclusive, NPR2 antag -23%, FLuc inh counter -14% and GloSensor cGMP inconclusive.
For O=C(c1ccc(F)cc1)N1CCC2(CC1)Cc1ccccc1NC2=O the results were HEK cytotox -47%[172 µM], FLuc inh inactive, 3T3 cytotox -15%[138 µM] and NPR1 antag -1%[70.6 µM].
